# Compounds with a hit are over-represented: about 3.2% of the library has one in this group of screens.
# Rce1 inh – yeast Rce1p protease inhibitors, primary screen, biochemical, fluorescence, cell-free homogeneous | yeast membranes, quenched prenylated peptide cleavage fluorescence | calls only | 290,000 tested, 0.27% active;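 active means fall in fluorescence gain of 50% or more versus controls, with final raw signal at or below 3038400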;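 further: plate controls were neutral control wells for no effect and wells lacking membranes for full effect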
# Target sequence (Q03530 whole entry, looked up): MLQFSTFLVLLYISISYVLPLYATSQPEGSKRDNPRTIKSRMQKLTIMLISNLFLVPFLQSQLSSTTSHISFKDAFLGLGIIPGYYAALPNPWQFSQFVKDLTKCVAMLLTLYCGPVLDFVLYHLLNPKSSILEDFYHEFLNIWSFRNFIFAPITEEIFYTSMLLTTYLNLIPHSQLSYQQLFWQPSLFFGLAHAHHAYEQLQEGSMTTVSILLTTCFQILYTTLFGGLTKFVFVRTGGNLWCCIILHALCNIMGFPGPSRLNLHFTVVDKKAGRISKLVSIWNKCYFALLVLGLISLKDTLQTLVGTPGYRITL
# Kir21 block – inhibitors of mouse Kir2.1 inward-rectifier potassium channel. 310,000 tested, 0.85% active. HEK293-Kir2.1, FluxOR thallium flux fluorescence; stronger effect = lower value. Inward rectifier potassium channel 2 (Mus musculus), P35561. B-score at 10 µM. AID 1672, 2009;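 active means fluorescence ratio B-score at or below minus 3 SD of library scores, with starting-brightness B-score within 2 SD, cut at about -4.2 in these data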;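 further: channel flux triggered by added potassium and thallium sulfate stimulus; B-score of peak minus minimum fluorescence over baseline after thallium stimulus; more negative B-score means stronger Kir2.1 block with less thallium influx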
# TMEM16A act – TMEM16A chloride channel activators or potentiators, primary screen, cell-based, HTS; Anoctamin-1 (Mus musculus), Q8BHY3; HEK293 TMEM16A/YFP-H148Q/I152L, iodide quench fluorescence; stronger effect = lower value; B-score at 10 µM; 340,000 tested, 0.3% active; AID 623877, 2012;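 active means fluorescence-ratio B-score plate-corrected deviation score at least 3 library SD below zero, with starting fluorescence score within 5 deviations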;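 further: channel opened by trigger with iodide after compound preincubation; score built on the fluorescence ratio of max minus min over baseline; more negative score means more quench and so TMEM16A activation or potentiation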
# TMEM16A inh – TMEM16A chloride channel inhibitors, primary screen, cell-based, HTS | Anoctamin-1 (Mus musculus), Q8BHY3 | HEK293 TMEM16A/YFP iodide influx fluorescence, ionomycin | normalized B-score (activity score, 25-100; higher = stronger inhibition) at 10 µM | 310,000 tested, 1.2% active | AID 588511, 2011;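 active means ratio plate-corrected score three or more library SD toward inhibition, starting fluorescence score within five deviations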;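 further: score derived from kinetic fluorescence span divided by baseline fluorescence per well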
# CHT PAM – CHT positive allosteric modulators, primary screen, cell-based, membrane potential dye, choline EC20. High affinity choline transporter 1 (Homo sapiens), Q9GZV3. 310,000 tested, 0.49% active. AID 488977, 2010. B-score at 10 µM. CHT-expressing cells; stronger effect = higher value; LV-AA mutant CHT in HEK293 cells;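 active means initial fluorescence not abnormally high and integrated response B-score, plate-corrected, over 3 SD above library mean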
# CHT inh – inhibitors of human choline transporter CHT; 310,000 tested, 0.86% active; High affinity choline transporter 1 (Homo sapiens), Q9GZV3; B-score at 10 µM; CHT-expressing cells, membrane potential dye, choline response; stronger effect = lower value;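 active means B-score over 3 SD under the library average, and starting fluorescence ratio not unusually high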;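 further: choline stimulus applied at its EC90 after an EC20 pre-addition; B-score computed on integrated fluorescence ratio after choline addition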
# CHT block conf – CHT inhibitors, confirmation, cell-based, membrane potential dye, duplicate; shares compounds with CHT inh; CHT-expressing cells, choline membrane potential dye; LV-to-AA substituted CHT, HEK293 cells; CHT activity remaining % of control (stronger effect = lower value), % at 10 µM; 2,400 tested, 70% active;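 active means choline transporter activity left, mean of duplicates at 10 µM, below buffer-only control mean minus 3 SD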;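 further: depolarization triggered by choline at its EC90 following an EC20 pre-addition; 0% = hemicholinium-3 full block and 100% = buffer-only control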
# HEK293 MPD ctr – membrane potential effects in parental HEK293, counter-screen for CHT inhibitor project, cell-based, membrane potential dye | shares compounds with CHT inh | choline response; active = decrease or increase beyond buffer ±3SD | membrane potential ratio readout (active if shifted either direction beyond buffer ±3SD; no single direction) at 10 µM | 2,400 tested, 4% active | AID 493222, 2011;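 further: parental cells lack the transporter so any hit is non-specific; ratio is peak minus trough fluorescence over baseline after EC90 choline challenge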
# Starred values were filed as active, the others as inactive; i = inactive; u = inconclusive; x = not tested or not shown.
SMILES,Rce1 inh,Kir21 block,TMEM16A act,TMEM16A inh,CHT PAM,CHT inh,CHT block conf,HEK293 MPD ctr
O=C1N(Cc2ccc(F)cc2Cl)c2ccccc2C12OCCCO2,i,-1.74,i,i,i,i,x,x
Cc1noc(C)c1CSc1nc2ccccc2n1CCc1ccccc1,i,-7.24*,i,i,i,-5.03*,i,i
CCOC(=O)C1=C(CSc2nc3ccccc3s2)NC(=O)NC1c1cc(C)ccc1C (configuration not stated),x,0.49,i,i,i,i,x,x
O=C(O)CCNC1C=CS(=O)(=O)C1 (configuration not stated),i,1.38,i,i,i,-6.19*,i,i
COc1ccc(C(CCN2CCCC2)c2c(OC)cc(OC)c3c(-c4ccccc4)cc(=O)oc23)cc1 (configuration not stated),i,-0.53,i,i,i,-5.18*,51.3%*,i
Cc1oc(-c2ccc(Cl)cc2)nc1CS(=O)CC(=O)NC(C)c1ccccc1 (configuration not stated),i,0.1,i,i,i,-6.46*,39.3%*,i
CC1CCN(S(=O)(=O)c2nnc(NC(=O)c3cccc(Cl)c3)s2)CC1,i,-1.45,i,i,i,-6.56*,i,i
COC(=O)Nc1ccc(S(=O)(=O)Nc2ncccn2)cc1,i,-0.02,i,i,i,i,x,x
O=C(O)CCNc1cc(N2CCN(C(=O)c3ccco3)CC2)c2noc3c2c1C(=O)c1ccccc1-3,i,-0.93,i,i,i,i,x,x
O=C(CCC1CCCN(c2ncccn2)C1)NCc1ccc(F)c(F)c1 (configuration not stated),i,-1.83,i,i,i,-5.78*,63.9%*,i
O=C(c1ccco1)N1CCCN(Cc2nc(-c3ccc4c(c3)OCO4)no2)CC1,i,0.61,i,i,i,i,x,x
O=C(NN1C(=O)/C(=C/c2cccs2)SC1=S)c1ccncc1,i,-0.31,i,i,i,-10.1*,7.4%*,i
COc1cc(/C=C2/C(=N)N3OC(C)=CC3=NC2=O)ccc1OC(=O)c1ccco1,i,0.1,i,i,i,i,x,x
COc1cc2c(cc1OC)-c1cc(NC3CCCCCC3)nc(=O)n1CC2,i,0.5,i,i,i,-5.13*,22.5%*,i
O=C(c1c(O)c2ccccc2oc1=O)C1CCCCC1,i,1.16,i,i,i,-7.47*,58.3%*,i
Cc1ccc(Nc2c3c(nc4ncnn24)CC(C)CC3)cc1 (configuration not stated),i,0.06,i,i,i,-5.81*,i,i
COc1ccccc1NS(=O)(=O)c1cccc(C(=O)NNC(=O)C(C)NC(=O)c2ccco2)c1 (configuration not stated),x,x,i,x,x,x,x,x
O=C1CC2(CCN(C(=O)c3ccccc3Br)CC2)Oc2ccccc21,i,2.49,i,i,i,i,x,x
c1ccc(-[n+]2nc(Nc3cccc4ccccc34)sc2-c2c3ccccc3cc3ccccc23)cc1,x,x,i,i,i,i,x,x
CCCn1c(=O)c(C(=O)NNS(=O)(=O)c2ccc(NC(=O)OC)cc2)c(O)c2ccccc21,i,0.96,i,i,i,i,x,x
Cc1cccc(C(=O)Nc2sc(C)c(-c3ccccc3)c2C#N)c1,i,2.01,i,i,i,i,x,x
Cc1ccccc1Nc1nc(N)nc(COC(=O)C(NC(=O)c2ccco2)C(C)C)n1 (configuration not stated),i,-0.06,i,i,i,-6.2*,i,i
C[C@@H]1CC=C[C@H]2[C@H]1C(=O)N(Cc1ccccc1)[C@H]2c1ccc(/C=C/c2ccccc2)cc1F,i,2.19,i,i,i,i,x,x
O=C(C(Cl)Cl)N1c2ccccc2OCC1c1ccccc1 (configuration not stated),i,-2.72,i,i,i,i,x,x
CC(C)CC(=O)Nc1nnc(SCC(=O)NCC2CCCO2)s1 (configuration not stated),i,-0.06,i,i,i,i,x,x
SMILES,Rce1 inh,Kir21 block,TMEM16A act,TMEM16A inh,CHT PAM,CHT inh,CHT block conf,HEK293 MPD ctr
CCCCOC(=O)n1c(SCC(=O)N(CC)CC)nc2ccccc21,i,1.05,i,i,i,-5.2*,i,i
O=C(CCC(=O)N1CCOc2ccc(Cl)cc21)NCc1ccccc1,i,-0.73,i,i,i,-6.31*,i,i
Cc1[nH]n2c(=O)cc(C(C)C)nc2c1-c1ccccc1,u,-0.85,i,i,i,-5.17*,i,i
Cc1cc(C)c(C#N)c(N)n1,i,0.15,i,i,i,-8.64*,i,i
COc1cc(OC)c2c(-c3ccccc3)cc(=O)oc2c1C(CCN1CCCC1)c1ccc2c(c1)OCO2 (configuration not stated),i,-3.3,i,i,i,-6.49*,49.5%*,i
Cc1cc(C)c(C(=O)Nc2ccc(S(=O)(=O)Nc3ccccn3)cc2)c(C)c1,x,0.54,i,i,i,-13.8*,5.0%*,i
O=C(NC(=O)c1ccccc1O)c1ccc(C(F)(F)F)cc1,i,0.01,i,i,i,i,x,x
Cc1ccc(Nc2cc(C)nc3ncnn23)c(Cl)c1,i,0.54,i,i,i,-5.61*,i,i
CC1CCCC(C)N1CCCNC(=O)c1ccc2c(c1)NC(=O)c1ccccc1S2 (configuration not stated),i,-1.21,i,i,i,-5.24*,39.7%*,i
CCOC(=O)c1ccccc1Oc1c(F)c(F)nc(NCCO)c1F,x,-2.71,i,i,i,-5.47*,54.6%*,i
CCN(CC)C(=S)SCC(=O)Nc1ccc(S(N)(=O)=O)cc1,i,-2.03,i,i,i,-5.58*,i,i
CC(C)C(=O)c1cc2c(cc1NC(=O)Nc1cccc3ccccc13)OCCO2,i,0.23,x,i,i,i,x,x

# High-throughput results (PubChem BioAssay)
